Bioassay records deposited in PubChem by National Center for Advancing Translational Sciences (NCATS).
Sampled rows, rich in hits. Any-hit rate of the full collection: about 2.4%.
FEN1 inh: blocks human flap endonuclease 1; Recombinant FEN1 flap cleavage, fluorescence, 15 min; AID 588795; Potency, µM (doses to about 114 µM), for the others: at the highest dose activity change, negative = inhibition, hits mostly inhibitors; P39748; 390,000 compounds, 0.35% hits; also: % is scaled to controls: 0 for no effect and ±100 for the full control effect; nearly all actives have a fitted effect of over 65% in size
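With each library titrated from low to high concentration, compounds met 10 nM FEN1 for 15 min at room temperature before 50 nM substrate was added; readings at 0 and 15 min fed four-parameter Hill curve fits.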
WRN inhibitor: blocks human WRN helicase. Potency, µM (doses to about 114 µM), inactives show top-dose activity change, negative = inhibition, usual class: inhibitors. 360,000 compounds, 0.46% hits. WRN helicase unwinding, fluorescent forked duplex, kinetic. Q14191. AID 651768; also: % is scaled to controls: 0 for no effect and ±100 for the full control effect; nearly all actives have a fitted effect of over 55% in size
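Fluorescence dequenching readout, ex 525 nm/em 598 nm, kinetic mode: forked duplex DNA (100 nM final) with adjacent fluorophore and quencher unwound by WRN (20 nM final) with 2 mM ATP. Compound preincubation 15 min, room temperature.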
Pol eta inh-1: DNA polymerase eta (human) inhibition; AID 588591; recombinant Pol eta, fluorescent DNA replication assay; Potency, µM (highest dose often 114 µM), inactives show top-dose activity change, negative = inhibition, actives largely listed as inhibitors; 390,000 compounds, 1.2% hits; Q9Y253; also: % is scaled to controls: 0 for no effect and ±100 for the full control effect
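Fluorescent replication assay: 50 nM final substrate added after a 15 min room-temperature compound preincubation with 10 nM enzyme. Signal taken at 0 min and again at 10 min.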
Pol kappa inh-1: inhibitors of human DNA polymerase kappa. 400,000 compounds, 0.53% hits. AID 588579. Q9UBT6. purified Pol kappa, fluorescent DNA synthesis assay, 10 min. Potency, µM (titrated, usually from 107 µM), for inactives: top-dose activity, negative = inhibition, usual class: inhibitors; also: % is scaled to controls: 0 for no effect and ±100 for the full control effect
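Enzyme at 10 nM met test compounds for 15 min at room temperature. Substrate addition (50 nM final) began the reaction, which was monitored by fluorescence at 0 and 10 min.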
Pol iota inh: inhibitors of human DNA polymerase iota; Q9UNA4; Pol iota fluorescent replication assay, 10 min; Potency, µM (highest dose often 115 µM), without a hit: at the highest dose activity, negative = inhibition, hits mostly inhibitors; 390,000 compounds, 1% hits; AID 588590
Target sequence (Q9UNA4 whole entry, looked up): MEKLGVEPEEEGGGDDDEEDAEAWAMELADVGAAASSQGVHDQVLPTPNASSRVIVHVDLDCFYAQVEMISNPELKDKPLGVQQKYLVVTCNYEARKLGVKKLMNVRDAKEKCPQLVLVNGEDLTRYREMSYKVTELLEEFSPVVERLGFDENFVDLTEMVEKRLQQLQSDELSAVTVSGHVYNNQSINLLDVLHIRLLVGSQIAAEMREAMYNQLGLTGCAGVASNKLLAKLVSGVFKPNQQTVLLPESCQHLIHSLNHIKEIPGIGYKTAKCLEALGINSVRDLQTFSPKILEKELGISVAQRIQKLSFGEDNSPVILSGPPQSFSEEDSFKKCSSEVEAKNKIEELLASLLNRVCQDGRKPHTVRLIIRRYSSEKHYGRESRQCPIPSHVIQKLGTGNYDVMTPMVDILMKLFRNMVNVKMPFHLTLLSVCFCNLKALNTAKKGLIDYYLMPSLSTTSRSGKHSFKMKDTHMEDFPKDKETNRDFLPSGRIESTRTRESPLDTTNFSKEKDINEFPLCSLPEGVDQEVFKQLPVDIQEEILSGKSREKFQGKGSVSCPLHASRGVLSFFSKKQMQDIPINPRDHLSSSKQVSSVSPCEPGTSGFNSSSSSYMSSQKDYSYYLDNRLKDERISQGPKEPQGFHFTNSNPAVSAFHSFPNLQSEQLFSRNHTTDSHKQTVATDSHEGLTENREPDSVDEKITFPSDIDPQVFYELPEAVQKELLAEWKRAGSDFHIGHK
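Fluorescent replication assay read twice, at 0 min and 10 min after adding 50 nM (final) substrate. Enzyme (10 nM) and compounds were first incubated 15 min at room temperature; enzyme-free buffer wells were negative controls.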
Pol beta inh: blocks human DNA polymerase beta activity. P06746. Pol beta primer extension/strand displacement, fluorescence kinetic. Potency, µM (series often up to 114 µM), for inactives: at the top dose activity change, negative = inhibition, hits mostly inhibitors. 340,000 compounds, 1.3% hits; also: % is scaled to controls: 0 for no effect and ±100 for the full control effect
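Homogeneous kinetic assay of primer extension and strand displacement by 10 nM Pol beta, preincubated 15 min at room temperature with compound before 50 nM substrate (final) was added. Read at 0 and 10 min; four-parameter Hill fit.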
Pol kappa inh-2: confirmation of human DNA polymerase kappa inhibitors; shares compounds with Pol eta inh-1; purified Pol-kappa, fluorescent strand-displacement substrate; Potency, µM, most hits filed as inhibitors; 920 compounds, 76% hits
Pol eta inh-2: confirmation of human DNA polymerase eta inhibitors; AID 720502; Potency, µM, actives largely listed as inhibitors; shares compounds with Pol eta inh-1; 2,600 compounds, 64% hits; Pol eta primer extension, TAMRA/BHQ fluorescence, 10 min
* hit, by the source's call; ? = inconclusive; . = no result shown; [ ] = another dose, or the depositor's remark. Calls follow the shape of the dose curve; as a rule, active = well fitted curve in the direction sought with a large enough effect; inconclusive = small, poorly fitted or top-dose-only effect, or another doubt; inactive = no such curve, though single readings can be large; an effect the other way counts as inactive or inconclusive. Potency is read from the fitted curve at half-maximal effect.

SMILES	FEN1 inh	WRN inhibitor	Pol eta inh-1	Pol kappa inh-1	Pol iota inh	Pol beta inh	Pol eta inh-2	others
FC(F)(F)c1nnc2ccc(NCc3ccccc3)nn12	2%	-1%	2%	-18%	8%	1%	.
Cc1ccc(-c2[nH]ncc2CNC(C)c2ccccc2)cc1 (stereo not drawn)	6%	.	.	14%	15%	.	.
COc1ccc(Oc2ncc3nc(-c4ccc(F)cc4)c(=O)n(CCC#N)c3n2)cc1	.	.	.	0%[60.1 µM]	.	.	.
S=c1[nH]nc(-c2ccco2)n1/N=C/C=C/c1ccco1	-30%	?	28µM*	79µM*	11µM*	35µM*	85*
Cc1c(NC(=O)NC(=O)c2ccc(F)cc2)c(=O)n(-c2ccccc2)n1C	-20%	-3%	-4%	-2%	-1%	6%	.
Cc1ccc2oc(-c3cccc(NC(=O)COc4ccc(Cl)cc4)c3C)nc2c1	6%	.	.	-6%	-23%	.	.
Cc1cc(-c2ccc(Br)s2)nc(-n2cccc2)n1	2%	-9%	-14%	?	?	?	.
COc1cccc(-n2c(C)cc(/C=C3/C(=N)N4C(=NC3=O)SN=C4S(C)(=O)=O)c2C)c1	-15%	-18%[57.1 µM]	18µM*	-26%	?	4%	?
Cc1ccc(S(=O)(=O)C(CNC(=O)COc2ccccc2)c2ccco2)cc1 (stereo not drawn)	-9%	.	-5%	-9%[60.1 µM]	-9%	28%	.
O=C(O)CN1C(=O)/C(=C/c2ccc(-c3cccc(Cl)c3)o2)SC1=S	.	.	.	.	.	.	?	Pol kappa inh-2=34*
O=C(N/N=C/C=C\c1ccco1)c1ccccn1	?	35µM*	?	50µM*	?	?	?
COc1ccc(-n2nc3c(N4CCC(C(=O)NCc5cccc(C)c5)CC4)nnc(C)c3c2C)cc1	27%	2%	-13%	-19%	?	?	.
O=C(O)CCN1C(=O)C2CCCCC2C1=O (stereo not drawn)	9%	11%	-8%	5%	3%	31%	.
Cc1nc2ncnn2c(N2CCN(C(=O)Cc3cccs3)CC2)c1C	-16%	?	79µM*	?	?	20µM*	?
Cn1c(SCC(=O)Nc2ccccc2)nnc1-c1ccccc1	12%	.	-7%	-7%[60.1 µM]	12%	-10%	.
O=C(O)CN1C(=O)N/C(=C\c2cccn2-c2ccc(P(=O)(O)O)cc2)C1=O	0%	.	2%	-10%	?	.	.
O=C(C[n+]1ccccc1)c1cccc([N+](=O)[O-])c1	14%	.	.	2%	23%	.	.
CCN(CC)CCNS(=O)(=O)c1ccc2[nH]cc(C(=O)O)c(=O)c2c1	-9%	-12%[11.6 µM]	22µM*	?	?	18µM*	27*
CN(C)c1ccc(C(=S)Nc2ccccc2)cc1	15%	-9%	-14%	0%	0%	-25%	.
COc1ccc(CCNC(=O)CCc2c(C)c3cc4c(C)c(C)oc4cc3oc2=O)cc1	-13%	.	-15%	3%	?	21%	.
O=C(O)c1ccc(/C=C/c2nc3sc4c(c3c(=O)[nH]2)CCC4)cc1	-15%	-36%	22µM*	?	14µM*	-11%	?
COC(=O)COc1ccc(C2Nc3c(Cl)ccc(C(=O)O)c3C3C=CCC32)cc1 (stereo not drawn)	?	22µM*	28µM*	?	?	?	48*
c1ccc(-c2nc(SCC3CCCCO3)n[nH]2)cc1 (stereo not drawn)	-8%	.	.	-10%	-9%	.	.
O=C(OCC(=O)N1CCCC1=O)c1nc(Cl)c(Cl)c(Cl)c1Cl	-8%	-6%[11.6 µM]	56µM*	?	?	?	?
O=C(O)/C=C/C(=O)Nc1ccc(C2(c3ccc(NC(=O)/C=C/C(=O)O)cc3)c3ccccc3-c3ccccc32)cc1	11%	-16%[11.6 µM]	50µM*	-12%	?	50µM*	?
SMILES	FEN1 inh	WRN inhibitor	Pol eta inh-1	Pol kappa inh-1	Pol iota inh	Pol beta inh	Pol eta inh-2	others
O=S(=O)(Nc1c(S(=O)(=O)c2ccccc2)c2nc3ccccc3nc2n1C1CCCCC1)c1ccccc1	-16%	-33%	22µM*	-16%	3.5µM*	3%	.	Pol kappa inh-2=30*
O=C(O)c1ccc(-n2c(-c3cc(C4CC4)[nH]n3)n[nH]c2=S)cc1	-3%	-1%	-8%	-6%	-12%	10%	.
Cc1ccc(OCC(=O)Nc2nnc(S(=O)(=O)N3CCC(C)CC3)s2)cc1	0%	-19%	?	?	?	?	85*
O=C(Nc1nc2n(n1)C(c1ccccc1)C=C(c1ccccc1)N2)c1ccccc1 (stereo not drawn)	9%	.	-4%	-9%	-9%	3%	.
COc1ccc(-c2ccc(CN3C(C)C(=O)N(Cc4cn(CCC5OCCO5)nn4)CCS3(=O)=O)cc2)cc1 (stereo not drawn)	.	-8%[11.6 µM]	28µM*	.	.	.	?	Pol kappa inh-2=?
CCc1ccc(N=C2NC(=O)/C(=C/c3ccc(OCC(=O)O)cc3)S2)cc1	?	?	45µM*	?	?	40µM*	.	Pol kappa inh-2=?
CC1=NN(c2ccc(Cl)c(C(=O)O)c2)C(=O)/C1=C\c1ccc(-c2ccc(C(=O)O)cc2)o1	?	?	13µM*	?	?	16µM*	?	Pol kappa inh-2=15*
N#Cc1c(-c2ccccc2)nc(SCC(=O)Nc2ccc(OC(F)(F)Cl)cc2)[nH]c1=O	-24%	0%[11.6 µM]	?	5%	12%	22µM*	.	Pol kappa inh-2=?
CC1(C)CC(=O)C2=C(C1)N(c1ccc(F)cc1)C(N)=C(C#N)C2c1cccs1 (stereo not drawn)	-18%	-22%	-9%	-20%	9%	18%	.
COc1ccc(-c2csc(NC(=O)CSc3nc(C)cs3)n2)cc1	1%	-7%	?	-9%	1%	.	.
O=[N+]([O-])c1cc(Cc2ccccc2)cc(C=Nc2ccc(N3CCOCC3)cc2)c1O	?	?	?	-19%	0%	0%	.
